# Source: ChEMBL document CHEMBL3988442, “University of Dundee, Small-Polar-MMV Screening Library” (2021)
# Target: Shiga toxin 2 (Escherichia coli O157:H7) (UniProt P09385+P09386)
# Assay: E. coli 0.157:H7 Shiga Toxin SOP - stx2 screening assay
# Type: functional
# Design: scale not given: direction of the effect not stated beside the values
# Conditions: 30 µM
row,SMILES,Percent Effect
1,CN(C(=O)Cc1ccc2c(c1)OCCO2)C1CCCC1,0.101%
2,COCCN1CCC2(CCN(Cc3nccs3)CC2)C1=O,-8.73%
3,COc1ccccc1-c1noc(CN2CCCC2Cn2cccn2)n1 (stereo not given),21.6%
4,Cc1nn(C)c(Cl)c1CNCc1ccc(OCC(N)=O)cc1,-17.5%
5,COc1ncccc1C(=O)N1CCN(C(=O)Cc2ccccn2)CC1,-53.3%
6,CCC1c2ccsc2CCN1C(=O)NCCNc1ncccn1 (stereo not given),10.9%
7,CNC(=O)C1(c2cnccn2)CCCN1C(=O)c1ccn(C)n1 (stereo not given),-1.47%
8,COCCO[C@H]1CCN(C(=O)C2CCOCC2)[C@H]1Cc1ccncc1,-17.6%
9,CC(C)COCc1cncc2c1CCN(Cc1cnn(C)c1)C2,-36.8%
10,CNC(=O)c1cc2c(nc1NCC1CC1)CCN(c1ccncn1)CC2,-30.7%
11,CCc1c(C)nc2n(c1=O)CC(C(=O)Nc1ccccc1F)CS2 (stereo not given),-4.39%
12,Cc1ccccc1Cc1cnc(NC(=O)C2CNC(=O)N2)s1 (stereo not given),3.51%
13,Cc1cnn(CC2CCCN2CC(=O)N(C)Cc2ccc(C)o2)c1 (stereo not given),-11.2%
14,Cc1cccc(CN2C[C@@H]3COC[C@]3(COc3ccc(C#N)cn3)C2)n1,-13.9%
15,Cc1nc(NC(=O)CN2CCc3c(nc(C(C)C)n3C)C2)sc1C,5.46%
16,CCOC(=O)[C@]12CCCN(Cc3nccs3)C[C@H]1CN(CCN(C)C)C2,-7.56%
17,CC(=O)N1CCC(C(=O)c2cc(C)cnc2N)CC1,-6.78%
18,COCCN1CCC(NCc2cccc(F)c2)C1 (stereo not given),-17.4%
19,CN1CCN(c2ncnc3c2c(C(=O)NC2CC2)c2ccccn23)CC1,-14.4%
20,COc1ccc(C2CC(=O)Nc3c2cnn3C)cc1 (stereo not given),-21.4%

row,SMILES,Percent Effect
1,CC(C)Nc1ncnc2c1CCN(C(=O)Cc1ccccn1)CC2,-44.7%
2,Cc1nc(C)n(C2CCCN(C(=O)c3ccc4c(c3)COC4)C2)n1 (stereo not given),-16.5%
3,Cn1nc(C#N)c2c1CN(C(=O)c1cccnc1)CCC2,-7.73%
4,COCCN(Cc1ccoc1)C(=O)c1c(F)cccc1Cl,5.86%
5,Cc1ccnc(OCC(=O)N2CCC(C(N)=O)CC2)n1,1.84%
6,CC(=O)Nc1nc(C(=O)N2CCCC2c2ccccc2C)cs1 (stereo not given),1.85%
7,COCC(=O)NC1CC2(CCN(Cc3ccco3)CC2)c2ccccc21 (stereo not given),-5.13%
8,CC(Cn1ccnc1)NC(=O)N1CCN(Cc2cccnc2)CC1 (stereo not given),6.15%
9,Cc1csc2c(=O)n3c(nc12)CCN(C(=O)c1cccnc1)CC3,6.12%
10,Cc1cnn(CC2CCCCN2Cc2nnc(-c3ccco3)o2)c1 (stereo not given),2.18%
11,Cn1cc(CN2CCC3(CCCN(Cc4ccccn4)C3)CC2)cn1,-6.22%
12,CCOCCCn1c(NC(=O)c2ccc(C)nc2)nc2ccccc21,14.9%
13,O=C(CS(=O)(=O)c1ccccc1Cl)NC1CCCCNC1=O (stereo not given),4.72%
14,COc1cc(CCC(=O)NC2CC2)ccc1OCC(F)(F)F,30.2%
15,COc1ccc2c(c1)OCC(CNC(=O)c1ccncc1)C2 (stereo not given),17.7%
16,Cn1nnc2c1CCN(CC1CC1)C2COCc1ccccc1 (stereo not given),0.25%
17,CC(C)(C)SCCCC(=O)N1CCC(Nc2cccnn2)CC1,-5.49%
18,CCOc1cc(CN(C)CCOC)ccc1OC(F)F,-67.7%
19,Clc1ccccc1CN1CCc2nc(C3CCCCN3)ncc2C1 (stereo not given),-35.9%
20,Cn1cc(CNCCOc2ccc(F)c(F)c2)c(-c2cccnc2)n1,-38.1%
